We go through 8 compounds from PubChem BioAssay.

The nature of test [1]: inhibitors of TNFa-induced NFkB p65 translocation, primary screen, imaging, HUVEC, MLSMR starter and 10KST1 sets (AID 438;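 active means inhibition above 20% together with a positive visual image hit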;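 further: compound added about 3h40 before a 20 min TNFalpha stimulation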;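 on inhibition: signal is the nuclear over cytoplasmic p65 intensity ratio per well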). To be noted: HUVEC TNFa-induced p65 nuclear translocation; cell count: measured here: nuclei count (cytotoxicity indicator), at 2.08 µM; inhibition: at 2 µM, stronger effect = higher value, 0% TNFa-plus-vehicle, 100% no-TNFa wells.
The nature of test [2]: inhibitors of mutant huntingtin aggregation, primary screen, imaging, exon1htt(103Q)mCFP cells, high-content imaging (AID 483;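 active means visual image review flags a hit and inhibition of aggregation exceeds 20%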;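 further: compound exposure lasted 3 days before fixation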;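 on nuclei count: percent of the per-plate median nuclei count of sample wells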). To be noted: exon1htt(103Q)mCFP cell line, aggregate imaging, at 2 µM; inhibition of aggregation: stronger effect = higher value; nuclei count: measured here: cell count, toxicity.
Test [3] can be described thus: inhibitors of E-selectin induction by TNFa, primary screen, imaging, HUVEC, immunofluorescence, MLSMR starter and 10KST1 sets (AID 487;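 active means visually confirmed hit in the image check and inhibition above 20%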;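 on inhibition: signal is fraction of cell area covered by stained E-selectin grains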;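 on nuclei count: 100% = median nuclei count of all wells on the same plate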). To be noted: HUVEC TNFalpha-induced E-selectin immunofluorescence imaging, at 2 µM; inhibition: stronger effect = higher value; nuclei count: measured here: cell number, toxicity.
In test [4] the target is Voltage-gated potassium channel subunit beta-2 (Rattus norvegicus) (UniProt P62483). Briefly: KvBeta enzyme negative modulators, primary screen, biochemical, NADPH fluorescence (AID 622).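 Further: slope of raw intensity against log time taken from 70 to 1610 s.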 To be noted: recombinant KvBeta, 4-cyanobenzaldehyde reduction, at 10 µM, stronger effect = higher value.
Voltage-gated potassium channel subunit beta-2 (Rattus norvegicus), sequence (P62483 whole entry, looked up): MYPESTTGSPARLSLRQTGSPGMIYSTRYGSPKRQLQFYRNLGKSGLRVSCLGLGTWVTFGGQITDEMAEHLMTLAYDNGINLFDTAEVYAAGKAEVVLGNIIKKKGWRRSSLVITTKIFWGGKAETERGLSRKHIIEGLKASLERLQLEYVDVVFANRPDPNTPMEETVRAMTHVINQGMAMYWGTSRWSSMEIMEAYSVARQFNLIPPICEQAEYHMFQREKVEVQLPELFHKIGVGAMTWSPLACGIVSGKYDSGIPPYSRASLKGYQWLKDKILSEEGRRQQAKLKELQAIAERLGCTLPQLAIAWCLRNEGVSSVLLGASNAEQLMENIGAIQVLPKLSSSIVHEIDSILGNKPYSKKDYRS
Test [5] has the same target. Briefly: KvBeta positive modulators, primary screen, biochemical, NADPH fluorescence (AID 623;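 active means NADPH fluorescence slope more negative than the mean of all samples by about 3 SD, 99.7% confidence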;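 further: fluorescence intensity change per second fitted from 20 to 320 s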). To be noted: Recombinant KvBeta, NADPH fluorescence decrease slope, 10 min; at 10 µM; stronger effect = lower value.
The target of test [6] is Alpha-2C adrenergic receptor (Homo sapiens) (UniProt P18825). In words: modulators of alpha2C/GIRK thallium flux, primary screen, cell-based, HEK293 alpha2C/GIRK1/2 (AID 624;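 active means fluorescence slope after compound addition differing from the mean of all screened samples at 99.7% confidence, in either direction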;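 further: slope of fluorescence ratio to pre-addition baseline per second over 15 to 24 s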). To be noted: thallium flux BTC fluorescence, at 10 µM, actives lie on both sides.
Alpha-2C adrenergic receptor (Homo sapiens), sequence (P18825 whole entry, looked up): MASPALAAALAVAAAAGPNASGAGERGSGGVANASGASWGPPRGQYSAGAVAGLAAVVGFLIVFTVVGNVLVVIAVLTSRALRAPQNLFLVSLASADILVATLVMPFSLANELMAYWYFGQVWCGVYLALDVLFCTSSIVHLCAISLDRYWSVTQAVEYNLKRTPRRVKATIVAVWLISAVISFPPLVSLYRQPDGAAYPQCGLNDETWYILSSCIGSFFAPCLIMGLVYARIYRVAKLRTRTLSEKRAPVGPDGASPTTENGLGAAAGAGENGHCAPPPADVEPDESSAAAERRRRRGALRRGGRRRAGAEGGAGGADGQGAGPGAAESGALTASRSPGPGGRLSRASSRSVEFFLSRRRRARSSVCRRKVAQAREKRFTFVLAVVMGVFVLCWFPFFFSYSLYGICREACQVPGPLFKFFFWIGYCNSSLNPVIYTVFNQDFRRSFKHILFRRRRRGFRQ
Test [7] in a line: inhibitors of Sendai virus-induced IRF3 signaling, primary screen, TLR/RLR signaling modifier project, cell-based, Sendai virus stimulus, luciferase, 10K MLSCN set (AID 602276;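 active means inhibition at or above 50% at 10 µM; inactive means inhibition below 50%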;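 further: firefly luciferase from ISG56 promoter only with Renilla not read in this screen; 0% = Sendai virus plus DMSO and 100% = medium plus DMSO without virus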). To be noted: HEK293 RL24 IRF3 luciferase reporter, at 10 µM, stronger effect = higher value. A general note: In a reporter assay the amount or activity of a reporter protein is the signal.
Test [8] can be described thus: inhibitors of poly I:C-induced TLR3 signaling, primary screen, cell-based, poly I:C stimulus, luciferase, 10K MLSCN set (AID 602277;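 active means inhibition of the reporter signal at or above 50%; inactive means inhibition below 50%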). To be noted: HEK293-TLR3 RL24 IRF3 luciferase reporter, at 10 µM, stronger effect = higher value.

Structures are written as SMILES. Activity calls are given as the source filed them.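 How the source made its calls, unless noted: active means fluorescence slope higher than the sample average by over 3 SD (cut at about -0.22 in these data, passing the limit was not always enough); inactive means the rest.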

As usually defined, the inhibition is the relative decrease from the control value, in per cent. For the compound `Cc1ccc(S(=O)(=O)N2CCN(C(=O)c3cc(=O)[nH]c4ccccc34)CC2)c(C)c1`, the cell count in test [1] is 539. Moreover, the inhibition in test [1] was -11.9% (inactive); in test [3] it was 5.3% (inactive); in test [7] it was 17.3% (inactive); in test [8] it was 31% (inactive). In addition, in test [2], the inhibition of aggregation was -23.6% (inactive). The nuclei count in test [2] stood at 100%; in test [3], 162%. Also, the fluorescence slope in test [4] is -0.5 (inactive). In test [5], the NADPH fluorescence slope was -2.6e-05 (inactive). In test [6], the slope was 0.00525 (inactive).

Consider `CN(Cc1cccs1)CC(O)COCc1ccco1` (stereo not drawn), for which the cell count in test [1] worked out at 407. Also, the inhibition in test [1] was 6% (inactive); in test [3], -28.9% (inactive); in test [7] it was 11.5% (inactive); in test [8], 23.9% (inactive). The inhibition of aggregation in test [2] was -40.7% (inactive). Besides, the nuclei count was 116% in test [2] and 113% in test [3]. The fluorescence slope in test [4] is -0.591 (inactive). In addition, the NADPH fluorescence slope in test [5] is -4.7e-05 (inactive). The slope in test [6] is 0.00778 (inactive).

For `O=S(=O)(Cc1ccccc1)N1CCN(Cc2ccccc2)CC1`, in test [1], the cell count turned out to be 386. Also, the inhibition is 4.8% (inactive) in test [1], -74.1% (inactive) in test [3], -12% (inactive) in test [7] and -7.67% (inactive) in test [8]. The inhibition of aggregation in test [2] was 12.7% (inactive). Further, the nuclei count came to 103% in test [2] and 117% in test [3]. Moreover, in test [4], the fluorescence slope was -0.46 (inactive). In test [5], the NADPH fluorescence slope is 4.9e-05 (inactive). Further, the slope in test [6] is 0.00741 (inactive).

With `O=C1C/C(=C/NCc2ccccc2)C(=O)N1`, the cell count in test [1] worked out at 464. Also, the inhibition is -7.4% (inactive) in test [1], -106% (inactive) in test [3], 4.55% (inactive) in test [7] and 30.7% (inactive) in test [8]. Also, the inhibition of aggregation in test [2] was 22.7% (inactive). Also, the figures for the nuclei count in test [2] and in test [3] were 67.6% and 95.9%, respectively. In test [4], the fluorescence slope was -0.423 (inactive). Further, the NADPH fluorescence slope in test [5] is -2.2e-05 (inactive). Moreover, the slope in test [6] is 0.0024 (inactive).

`O=C(NCc1ccccc1)C1CCN(S(=O)(=O)c2cccc3cccnc23)CC1`: in test [1], the cell count came out at 823. For the same compound, the inhibition in test [1] was -3% (inactive); in test [3], -37.7% (inactive); in test [7] it was -3.36% (inactive); in test [8], 33.1% (inactive). In addition, in test [2], the inhibition of aggregation was 19% (inactive). The nuclei count in test [2] was 65.6%; in test [3], 111%. Further, the fluorescence slope in test [4] is -0.57 (inactive). The NADPH fluorescence slope in test [5] was 1.3e-05 (inactive). The slope in test [6] was 0.00702 (inactive).

As for `COC(=O)C1=C(N)OC2=C(C(=O)CCC2)C1c1cccs1` (stereo not drawn), the cell count in test [1] stood at 491. Moreover, the inhibition is 3.2% (inactive) in test [1], 44.1% (inactive) in test [3], 2.58% (inactive) in test [7] and 21.7% (inactive) in test [8]. In test [2], the inhibition of aggregation is 27.3% (inactive). For the same compound, the nuclei count is 52% in test [2] and 103% in test [3]. In addition, the fluorescence slope in test [4] is -0.49 (inactive). Besides, in test [5], the NADPH fluorescence slope is -3.8e-05 (inactive). The slope in test [6] is 0.00743 (inactive).

As for `c1ccc(CCc2nc(-c3cccnc3)no2)cc1`, the cell count in test [1] amounted to 647. Further, the inhibition in test [1] was 3.1% (inactive); in test [3] it was -102% (inactive); in test [7], -30.7% (inactive); in test [8] it was -90.7% (inactive). Moreover, the inhibition of aggregation in test [2] was 5% (inactive). For the same compound, the nuclei count in test [2] stood at 93%; in test [3], 132%. For the same compound, the fluorescence slope in test [4] is -0.636 (inactive). Further, in test [5], the NADPH fluorescence slope is 1.1e-05 (inactive). Also, the slope in test [6] was 0.00345 (inactive).

With `COc1ccc(Cc2nc(-c3ccc(Br)cc3)no2)cc1`, the cell count in test [1] amounted to 366. Further, the inhibition is 6% (inactive) in test [1], -17.5% (inactive) in test [3], -28.1% (inactive) in test [7] and -62.7% (inactive) in test [8]. Moreover, the inhibition of aggregation in test [2] was -7% (inactive). Moreover, the nuclei count in test [2] stood at 105%; in test [3] it was 107%. Moreover, in test [4], the fluorescence slope is -0.28 (inactive). The NADPH fluorescence slope in test [5] is 2e-05 (inactive). Moreover, in test [6], the slope was 0.00781 (inactive).
